Residue numbers refer to the chain shown, from its start.
target: T1, SALL4 ZFC4 WT (HT-SELEX) (Mus musculus, UniProt Q8BX22 870-940); test: HT-SELEX; high values mean tight binding; conditions: protein: recombinant; vector His6-GST; dsDNA, one strand shown
T1 sequence: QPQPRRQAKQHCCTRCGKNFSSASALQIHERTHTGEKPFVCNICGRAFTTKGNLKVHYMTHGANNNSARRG
Procedure, shortened: (§1)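 Purified recombinant mouse SALL4 zinc finger cluster 4 (residues 870–940, 1 µg) was incubated with library DNA (1.5 µg first cycle, 200 ng later) in 100 µl of 10 mM Tris–HCl pH 7.5, 50 mM NaCl, poly(dI-dC) and DTT for 10 min at room temperature, with Ni2+ bead capture and reselection for up to 6 cycles in triplicate. MiSeq reads were scanned for 6-mers. Binding signal is each canonical k-mer's read fraction as fold change relative to the initial random library.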

| Sequence | binding signal |
| --- | --- |
| ACCATA | 1.42 ± 0.0615 fold-change vs cycle 0 |
| TCGTAA | 1.21 ± 0.0956 fold-change vs cycle 0 |
| ACGAAT | 1.18 ± 0.0691 fold-change vs cycle 0 |
| CAATAG | 1.21 ± 0.0269 fold-change vs cycle 0 |
| GAAGTA | 1.43 ± 0.0516 fold-change vs cycle 0 |
| GGAATA | 1.41 ± 0.0746 fold-change vs cycle 0 |
| ATGATG | 1.43 ± 0.0727 fold-change vs cycle 0 |
| ATACGA | 1.26 ± 0.0299 fold-change vs cycle 0 |
| GGTATA | 1.3 ± 0.0598 fold-change vs cycle 0 |
| CTCTTA | 1.46 ± 0.0534 fold-change vs cycle 0 |
| GTGTTA | 1.31 ± 0.0667 fold-change vs cycle 0 |
| GAACTA | 1.37 ± 0.088 fold-change vs cycle 0 |
| GCATTA | 1.15 ± 0.025 fold-change vs cycle 0 |
| AGAATA | 2.17 ± 0.0586 fold-change vs cycle 0 |
| ATTCTC | 1.41 ± 0.062 fold-change vs cycle 0 |
| ACTATG | 1.34 ± 0.073 fold-change vs cycle 0 |

target: T2, SALL4 ZFC4 R900W (HT-SELEX) (Mus musculus, UniProt Q8BX22 870-940, R900W); test: HT-SELEX; high values mean tight binding; conditions: protein: recombinant; vector His6-GST; dsDNA, one strand shown
T2 sequence: T1 sequence with R31W
Procedure, shortened: as §1

| Sequence | binding signal |
| --- | --- |
| CAAATG | 1.17 ± 0.0524 fold-change vs cycle 0 |
| GCATAA | 1.11 ± 0.0331 fold-change vs cycle 0 |
| CATCTC | 1.01 ± 0.0376 fold-change vs cycle 0 |
| TAAGAA | 2.2 ± 0.155 fold-change vs cycle 0 |
| ACGAAA | 1.12 ± 0.0308 fold-change vs cycle 0 |
| AATACG | 1.11 ± 0.0569 fold-change vs cycle 0 |
| AAAACT | 1.7 ± 0.107 fold-change vs cycle 0 |
| AGGATG | 1.04 ± 0.0516 fold-change vs cycle 0 |
| ATGCAA | 1.18 ± 0.0732 fold-change vs cycle 0 |
| CCAATA | 1.24 ± 0.0246 fold-change vs cycle 0 |
| GGAAGA | 1.12 ± 0.0339 fold-change vs cycle 0 |
| ATGGAG | 1.04 ± 0.0611 fold-change vs cycle 0 |
| ACCAAT | 1.33 ± 0.0357 fold-change vs cycle 0 |
| ATAGCA | 1.21 ± 0.0922 fold-change vs cycle 0 |
| GAGAGA | 1.06 ± 0.0438 fold-change vs cycle 0 |
| CATAGA | 1.37 ± 0.0567 fold-change vs cycle 0 |
| AAATGG | 1.16 ± 0.0862 fold-change vs cycle 0 |
